We go through 7 sequences from publication PMC7862700, “An all-to-all approach to the identification of sequence-specific readers for epigenetic DNA modifications on cytosine”.

What all share (assay): DAPPL (digital affinity profiling via proximity ligation, sequencing); 10 mM Tris-HCl pH 7.5, 50 mM NaCl, 1 mM DTT, 4% glycerol, room temperature, 30 min; GST-TFs on glutathione beads, 16-mer random dsDNA library, 0.1% formaldehyde crosslink after washing; high values mean tight binding
Common to all, as to conditions: protein: recombinant; tags: N-terminal GST; dsDNA, one strand shown

One assay has as its target T1, FLI1 (Homo sapiens, UniProt Q01543 1-452).
T1 sequence: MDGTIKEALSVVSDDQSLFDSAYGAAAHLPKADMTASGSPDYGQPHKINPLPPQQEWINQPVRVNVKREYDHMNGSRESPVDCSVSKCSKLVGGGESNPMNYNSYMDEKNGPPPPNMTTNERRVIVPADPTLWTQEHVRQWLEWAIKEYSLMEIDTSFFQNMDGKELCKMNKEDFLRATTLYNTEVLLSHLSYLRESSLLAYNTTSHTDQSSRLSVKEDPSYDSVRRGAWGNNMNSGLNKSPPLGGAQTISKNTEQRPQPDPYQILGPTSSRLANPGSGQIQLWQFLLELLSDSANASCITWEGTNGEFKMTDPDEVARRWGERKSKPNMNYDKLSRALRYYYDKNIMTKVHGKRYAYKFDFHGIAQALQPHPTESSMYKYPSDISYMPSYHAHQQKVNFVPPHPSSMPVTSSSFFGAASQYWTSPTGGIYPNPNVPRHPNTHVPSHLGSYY
The procedure, abridged:
(§1)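 The binding signal reported is, for every hexamer, its read frequency for a factor over its read frequency for the tag-only sample. Reads came from pools of yeast-expressed, GST-fused human transcription factors on glutathione beads, barcoded with DNA and mixed with that sample, which were incubated with 200 nmole of a random double-stranded 16-mer DNA library in Tris/NaCl/DTT/glycerol buffer at room temperature for 30 min. After washing, the pools were crosslinked with 0.1% formaldehyde, proximity-ligated with BsaI/T4 ligase for 1 h at 37 °C, PCR-amplified and sequenced on an Illumina NextSeq500.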

The next assay has as its target T2, ELK1 (Homo sapiens, UniProt P19419 1-428).
T2 sequence: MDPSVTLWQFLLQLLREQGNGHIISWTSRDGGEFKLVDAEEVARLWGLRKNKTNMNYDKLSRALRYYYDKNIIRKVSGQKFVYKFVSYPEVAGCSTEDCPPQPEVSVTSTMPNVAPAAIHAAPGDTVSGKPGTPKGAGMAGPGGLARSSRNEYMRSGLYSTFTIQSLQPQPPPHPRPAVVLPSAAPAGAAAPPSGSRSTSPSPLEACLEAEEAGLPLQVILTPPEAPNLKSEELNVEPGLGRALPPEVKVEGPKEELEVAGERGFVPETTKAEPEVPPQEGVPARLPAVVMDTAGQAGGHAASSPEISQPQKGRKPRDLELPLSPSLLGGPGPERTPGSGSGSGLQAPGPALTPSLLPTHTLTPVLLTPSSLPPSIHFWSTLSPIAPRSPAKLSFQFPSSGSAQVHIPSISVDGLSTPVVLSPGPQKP
The procedure, abridged: as §1

A further assay concerns the target T3, GABPA (Homo sapiens, UniProt Q06546 1-454).
T3 sequence: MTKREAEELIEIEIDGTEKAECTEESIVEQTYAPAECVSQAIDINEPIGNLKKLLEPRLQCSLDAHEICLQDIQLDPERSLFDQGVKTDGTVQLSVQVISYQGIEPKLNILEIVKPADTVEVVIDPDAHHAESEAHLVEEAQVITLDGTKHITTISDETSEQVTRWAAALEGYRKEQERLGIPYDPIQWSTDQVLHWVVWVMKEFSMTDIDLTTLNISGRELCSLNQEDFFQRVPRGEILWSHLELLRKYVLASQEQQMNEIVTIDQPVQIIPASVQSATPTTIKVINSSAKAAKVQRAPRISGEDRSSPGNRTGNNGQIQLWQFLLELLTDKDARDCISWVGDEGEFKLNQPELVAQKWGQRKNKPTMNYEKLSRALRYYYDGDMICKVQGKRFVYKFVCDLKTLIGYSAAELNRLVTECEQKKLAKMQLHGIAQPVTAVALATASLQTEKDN
In outline: as §1

In the next assay the target is T4, ERG (Homo sapiens, UniProt P11308 1-479).
T4 sequence: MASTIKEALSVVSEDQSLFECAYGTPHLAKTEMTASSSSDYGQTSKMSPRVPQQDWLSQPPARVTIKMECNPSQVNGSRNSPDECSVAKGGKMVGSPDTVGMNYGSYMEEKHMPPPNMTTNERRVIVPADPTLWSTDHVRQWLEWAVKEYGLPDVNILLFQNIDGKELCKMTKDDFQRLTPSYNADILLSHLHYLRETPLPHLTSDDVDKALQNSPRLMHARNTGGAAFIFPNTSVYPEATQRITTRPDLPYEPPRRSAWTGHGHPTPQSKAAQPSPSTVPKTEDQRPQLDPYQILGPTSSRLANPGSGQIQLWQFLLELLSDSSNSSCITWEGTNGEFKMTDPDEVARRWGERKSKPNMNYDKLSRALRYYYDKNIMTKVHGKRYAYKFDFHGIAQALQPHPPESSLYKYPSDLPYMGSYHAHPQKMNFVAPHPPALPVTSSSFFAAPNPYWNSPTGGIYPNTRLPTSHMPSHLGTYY
In outline:
as §1

The target in another assay is ELF1 (Homo sapiens, UniProt P32519 1-619). The procedure, abridged: as §1
Sequence of ELF1 (P32519 whole entry): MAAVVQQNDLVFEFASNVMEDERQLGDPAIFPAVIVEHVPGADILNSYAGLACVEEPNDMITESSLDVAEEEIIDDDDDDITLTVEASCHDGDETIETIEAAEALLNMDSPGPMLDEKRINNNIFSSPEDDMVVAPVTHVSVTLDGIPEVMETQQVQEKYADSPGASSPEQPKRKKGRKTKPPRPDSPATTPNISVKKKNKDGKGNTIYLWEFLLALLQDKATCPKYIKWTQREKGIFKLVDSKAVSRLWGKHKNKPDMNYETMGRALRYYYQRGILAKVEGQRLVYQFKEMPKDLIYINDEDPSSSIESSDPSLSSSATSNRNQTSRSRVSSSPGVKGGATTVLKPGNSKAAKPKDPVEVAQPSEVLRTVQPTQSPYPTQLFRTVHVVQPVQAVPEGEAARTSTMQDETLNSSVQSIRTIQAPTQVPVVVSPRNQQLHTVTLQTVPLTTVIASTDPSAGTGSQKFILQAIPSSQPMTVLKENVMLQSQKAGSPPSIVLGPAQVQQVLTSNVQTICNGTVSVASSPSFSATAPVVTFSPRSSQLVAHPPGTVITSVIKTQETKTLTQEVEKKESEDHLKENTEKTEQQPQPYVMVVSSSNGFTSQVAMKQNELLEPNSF
A further assay addresses T5, EHF (Homo sapiens, UniProt Q9NZC4 1-300).
T5 sequence: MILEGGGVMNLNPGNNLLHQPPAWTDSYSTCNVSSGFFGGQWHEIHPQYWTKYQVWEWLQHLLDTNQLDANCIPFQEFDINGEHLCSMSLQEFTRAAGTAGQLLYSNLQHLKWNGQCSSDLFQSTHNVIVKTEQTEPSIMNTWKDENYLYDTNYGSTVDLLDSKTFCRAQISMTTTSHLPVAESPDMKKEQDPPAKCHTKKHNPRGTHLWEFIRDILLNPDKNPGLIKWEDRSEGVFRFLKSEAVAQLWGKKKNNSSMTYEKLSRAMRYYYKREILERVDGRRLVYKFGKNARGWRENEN
The procedure, abridged: as §1

A further assay has as its target SPI1 (Homo sapiens, UniProt P17947 1-270). In outline: as §1
The target in another assay is SPIB (Homo sapiens, UniProt Q01892 1-262). The procedure, abridged:
as §1

Another assay addresses T6, ELK3 (Homo sapiens, UniProt P41970 1-407).
T6 sequence: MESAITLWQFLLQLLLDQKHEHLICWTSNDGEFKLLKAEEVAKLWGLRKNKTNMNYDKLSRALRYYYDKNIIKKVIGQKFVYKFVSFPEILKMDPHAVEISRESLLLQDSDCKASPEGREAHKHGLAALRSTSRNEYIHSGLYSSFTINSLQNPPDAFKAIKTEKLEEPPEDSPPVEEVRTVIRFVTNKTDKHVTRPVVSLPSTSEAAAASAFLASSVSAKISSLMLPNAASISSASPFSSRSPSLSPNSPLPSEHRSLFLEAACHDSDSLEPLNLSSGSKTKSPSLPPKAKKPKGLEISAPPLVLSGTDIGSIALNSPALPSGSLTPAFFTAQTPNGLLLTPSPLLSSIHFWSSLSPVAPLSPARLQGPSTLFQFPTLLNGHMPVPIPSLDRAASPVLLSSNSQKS
The procedure, abridged: as §1

Sequence of SPIB (Q01892 whole entry): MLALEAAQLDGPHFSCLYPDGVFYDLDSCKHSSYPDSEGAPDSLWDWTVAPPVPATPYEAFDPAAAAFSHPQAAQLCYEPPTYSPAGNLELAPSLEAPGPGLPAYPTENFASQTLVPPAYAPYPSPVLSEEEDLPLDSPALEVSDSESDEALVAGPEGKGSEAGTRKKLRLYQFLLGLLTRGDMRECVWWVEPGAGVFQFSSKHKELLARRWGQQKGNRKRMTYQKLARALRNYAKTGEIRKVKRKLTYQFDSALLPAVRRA

Consider TAACCT, for which the binding signal with FLI1 is 1.2 fold enrichment (6-mer frequency, TF over GST control); with ELK1, 1.32 fold enrichment (6-mer frequency, TF over GST control); with GABPA it was 1.35 fold enrichment (6-mer frequency, TF over GST control); in the assay with ERG it was 1.12 fold enrichment (6-mer frequency, TF over GST control); with ELF1, 1.35 fold enrichment (6-mer frequency, TF over GST control); in the assay with EHF, 1.29 fold enrichment (6-mer frequency, TF over GST control). In addition, the binding signal with SPI1 is 1.29 fold enrichment (6-mer frequency, TF over GST control); with SPIB it was 1.31 fold enrichment (6-mer frequency, TF over GST control); in the assay with ELK3, 1.43 fold enrichment (6-mer frequency, TF over GST control).
With TAAAAT, the binding signal in the assay with FLI1 is 1.17 fold enrichment (6-mer frequency, TF over GST control); in the assay with ELK1, 1.2 fold enrichment (6-mer frequency, TF over GST control); with GABPA, 1.25 fold enrichment (6-mer frequency, TF over GST control); with ERG, 1.19 fold enrichment (6-mer frequency, TF over GST control); with ELF1, 1.24 fold enrichment (6-mer frequency, TF over GST control); with EHF, 1.1 fold enrichment (6-mer frequency, TF over GST control). The binding signal with SPI1 is 1.25 fold enrichment (6-mer frequency, TF over GST control); in the assay with SPIB it was 1.2 fold enrichment (6-mer frequency, TF over GST control); in the assay with ELK3 it was 1.1 fold enrichment (6-mer frequency, TF over GST control).
TCACTG: the binding signal is 1.21 fold enrichment (6-mer frequency, TF over GST control) with FLI1; 1.16 fold enrichment (6-mer frequency, TF over GST control) with ELK1; 1.22 fold enrichment (6-mer frequency, TF over GST control) with GABPA; 1.27 fold enrichment (6-mer frequency, TF over GST control) with ERG; 1.26 fold enrichment (6-mer frequency, TF over GST control) in the assay with ELF1; 1.18 fold enrichment (6-mer frequency, TF over GST control) with EHF. Also, the binding signal with SPI1 is 1.15 fold enrichment (6-mer frequency, TF over GST control); with SPIB it was 1.3 fold enrichment (6-mer frequency, TF over GST control); in the assay with ELK3, 1.2 fold enrichment (6-mer frequency, TF over GST control).
For the sequence TATGGG, the binding signal was 1.23 fold enrichment (6-mer frequency, TF over GST control) in the assay with FLI1; 1.06 fold enrichment (6-mer frequency, TF over GST control) with ELK1; 1.25 fold enrichment (6-mer frequency, TF over GST control) in the assay with GABPA; 1.15 fold enrichment (6-mer frequency, TF over GST control) with ERG; 1.16 fold enrichment (6-mer frequency, TF over GST control) in the assay with ELF1; 1.37 fold enrichment (6-mer frequency, TF over GST control) with EHF. Besides, the binding signal with SPI1 was 1.21 fold enrichment (6-mer frequency, TF over GST control); with SPIB, 1.27 fold enrichment (6-mer frequency, TF over GST control); with ELK3, 1.18 fold enrichment (6-mer frequency, TF over GST control).
Consider TAAATT, for which the binding signal with FLI1 is 1.26 fold enrichment (6-mer frequency, TF over GST control); in the assay with ELK1, 1.22 fold enrichment (6-mer frequency, TF over GST control); in the assay with GABPA, 1.2 fold enrichment (6-mer frequency, TF over GST control); in the assay with ERG, 1.22 fold enrichment (6-mer frequency, TF over GST control); with ELF1, 1.27 fold enrichment (6-mer frequency, TF over GST control); in the assay with EHF it was 1.32 fold enrichment (6-mer frequency, TF over GST control). Further, the binding signal with SPI1 was 1.22 fold enrichment (6-mer frequency, TF over GST control); with SPIB it was 1.3 fold enrichment (6-mer frequency, TF over GST control); with ELK3, 1.31 fold enrichment (6-mer frequency, TF over GST control).
Take TTTCAG: the binding signal was 1.36 fold enrichment (6-mer frequency, TF over GST control) in the assay with FLI1; 1.19 fold enrichment (6-mer frequency, TF over GST control) with ELK1; 1.34 fold enrichment (6-mer frequency, TF over GST control) with GABPA; 1.3 fold enrichment (6-mer frequency, TF over GST control) with ERG; 1.31 fold enrichment (6-mer frequency, TF over GST control) with ELF1; 1.34 fold enrichment (6-mer frequency, TF over GST control) with EHF. In addition, the binding signal with SPI1 is 1.35 fold enrichment (6-mer frequency, TF over GST control); in the assay with SPIB it was 1.24 fold enrichment (6-mer frequency, TF over GST control); in the assay with ELK3, 1.23 fold enrichment (6-mer frequency, TF over GST control).
In the case of CCAACT, the binding signal with FLI1 is 1.26 fold enrichment (6-mer frequency, TF over GST control); with ELK1 it was 1.19 fold enrichment (6-mer frequency, TF over GST control); in the assay with GABPA, 1.23 fold enrichment (6-mer frequency, TF over GST control); with ERG, 1.26 fold enrichment (6-mer frequency, TF over GST control); with ELF1, 1.25 fold enrichment (6-mer frequency, TF over GST control); in the assay with EHF, 1.24 fold enrichment (6-mer frequency, TF over GST control). For the same sequence, the binding signal with SPI1 is 1.14 fold enrichment (6-mer frequency, TF over GST control); with SPIB, 1.25 fold enrichment (6-mer frequency, TF over GST control); with ELK3 it was 1.19 fold enrichment (6-mer frequency, TF over GST control).
